PubChem BioAssay AID1159580 (chemical genetic matrix, 2015)
Screen size: about 5,500 compounds; about 2,000 (36%) were called active. Another 18% or so got no clear call; they are omitted. Cut-off read from the data, not from the text of the source: active = normalized growth mostly below about 0.91 (no sharp cut-off); inconclusive = no clear call, values can overlap the other calls; inactive = mostly above about 0.92. The list shows a part of the results.

Assay: chemical genetic growth profiling, strain panel (AID 1159580);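 note: tested at 20 µM; growth read once vehicle control cultures reached saturation at 30 °C; 1 = growth at the plate median or of vehicle wells; lower values mean less growth of the strain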
Conditions: growth OD

Measured: normalized growth

O=C(Nc1ccc(C(F)(F)F)cc1)Nc1ccccc1C(=O)O
inactive: S. cerevisiae deletion strains, locus YAL013W, strain DEP1, active compounds read low 0.975 | S. cerevisiae deletion strains, locus YBR229C, strain ROT2, active compounds read low 0.993 | S. cerevisiae deletion strains, locus YCL061C, strain MRC1, active compounds read low 0.967 | S. cerevisiae deletion strains, locus YDL101C, strain DUN1, active compounds read low 0.994 | S. cerevisiae deletion strains, locus YDL134C, strain PPH21, active compounds read low 0.989 | S. cerevisiae deletion strains, locus YDR150W, strain NUM1, active compounds read low 0.972 | S. cerevisiae deletion strains, locus YEL061C, strain CIN8, active compounds read low 1.01 | S. cerevisiae deletion strains, locus YGR078C, strain PAC10, active compounds read low 0.984 | S. cerevisiae deletion strains, locus YGR229C, strain SMI1, active compounds read low 0.975 | S. cerevisiae deletion strains, locus YHR030C, strain SLT2, active compounds read low 0.99 | S. cerevisiae deletion strains, locus YHR087W, strain rtc3, active compounds read low 0.994 | S. cerevisiae deletion strains, locus YJR043C, strain POL32, active compounds read low 0.981 | S. cerevisiae deletion strains, locus YJR075W, strain HOC1, active compounds read low 0.979 | S. cerevisiae deletion strains, locus YKL190W, strain CNB1, active compounds read low 0.989 | S. cerevisiae deletion strains, locus YLR039C, strain RIC1, active compounds read low 1.01 | S. cerevisiae deletion strains, locus YLR058C, strain SHM2 (second series), active compounds read low 0.979 | S. cerevisiae deletion strains, locus YLR085C, strain ARP6, active compounds read low 1 | S. cerevisiae deletion strains, locus YLR262C, strain YPT6, active compounds read low 0.935 | S. cerevisiae deletion strains, locus YML094W, strain GIM5, active compounds read low 1 | S. cerevisiae deletion strains, locus YMR219W, strain ESC1, active compounds read low 0.971 | S. cerevisiae deletion strains, locus YMR263W, strain SAP30, active compounds read low 0.991 | S. cerevisiae deletion strains, locus YNL153C, strain GIM3, active compounds read low 0.977 | S. cerevisiae deletion strains, locus YNL298W, strain CLA4 (second series), active compounds read low 0.96 | S. cerevisiae deletion strains, locus YNL322C, strain KRE1, active compounds read low 0.971 | S. cerevisiae deletion strains, locus YNR030W, strain Alg12, active compounds read low 1 | S. cerevisiae deletion strains, locus YOL006C, strain TOP1, active compounds read low 0.939 | S. cerevisiae deletion strains, locus YPL055C, strain LGE1, active compounds read low 0.996 | S. cerevisiae deletion strains, locus YPL241C, strain CIN2, active compounds read low 0.977 | S. cerevisiae deletion strains, locus YPR135W, strain CTF4, active compounds read low 0.949 | S. cerevisiae strains, strain wild type, active compounds read low 0.968
